Measured values published in PubChem BioAssay (EPA / NIEHS).
Records with an inconclusive call do not appear. Calls of active or inactive are those of the source. The calls were made as follows, unless noted: active = hit-call score of the fitted dose curve at least 0.9, where 1 is the maximum; inactive = score below 0.9.

How the values were obtained:
[1] = biological target: Transcription factor Sp1 (Homo sapiens) (UniProt P08047); test: ATG_Sp1_CIS: Attagene CIS-FACTORIAL HepG2 Assay for human Specificity Protein 1 (Sp1) (AID 2282961); conditions: HepG2 Sp1 cis-reporter transcription, actives raise or lower the signal
Chain of Transcription factor Sp1 (Homo sapiens) (P08047 whole entry, looked up): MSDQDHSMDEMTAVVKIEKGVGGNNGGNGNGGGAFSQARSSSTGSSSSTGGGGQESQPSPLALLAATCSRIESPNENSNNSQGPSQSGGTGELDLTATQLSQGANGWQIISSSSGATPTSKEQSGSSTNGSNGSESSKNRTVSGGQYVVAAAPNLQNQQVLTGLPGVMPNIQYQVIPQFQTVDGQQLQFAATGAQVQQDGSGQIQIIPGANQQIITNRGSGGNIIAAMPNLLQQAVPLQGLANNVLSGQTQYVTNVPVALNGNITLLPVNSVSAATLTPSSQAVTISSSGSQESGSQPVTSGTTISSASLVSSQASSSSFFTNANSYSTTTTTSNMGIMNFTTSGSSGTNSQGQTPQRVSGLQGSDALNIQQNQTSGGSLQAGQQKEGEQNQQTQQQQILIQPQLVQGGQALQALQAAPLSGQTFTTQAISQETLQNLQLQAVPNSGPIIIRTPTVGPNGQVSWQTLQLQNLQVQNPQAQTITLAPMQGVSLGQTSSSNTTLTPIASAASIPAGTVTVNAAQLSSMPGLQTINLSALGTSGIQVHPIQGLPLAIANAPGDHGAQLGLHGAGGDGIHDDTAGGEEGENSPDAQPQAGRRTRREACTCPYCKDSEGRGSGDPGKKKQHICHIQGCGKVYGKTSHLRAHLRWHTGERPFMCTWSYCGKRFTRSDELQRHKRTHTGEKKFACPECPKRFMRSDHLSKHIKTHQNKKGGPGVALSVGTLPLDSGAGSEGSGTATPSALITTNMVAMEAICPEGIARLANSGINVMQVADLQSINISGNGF
In short: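 Chemicals are dosed onto HepG2 cells transfected with multiple cis-promoter reporter constructs, and after 24 h reporter RNA is reverse-transcribed, PCR-amplified and resolved by capillary electrophoresis for fluorescence quantitation; activity is scored up or down against DMSO.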

[2] = ATG_SREBP_CIS: Attagene CIS-FACTORIAL HepG2 Assay for human Sterol Regulatory Element Binding (SREBP) (AID 2282962); conditions: HepG2 Attagene cis-factorial SREBP reporter, mRNA; actives raise or lower the signal
In short: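 Readout: fluorescent reporter-transcript peaks resolved by capillary electrophoresis after RT-PCR. Cells were human HepG2 carrying transfected cis-promoter reporter constructs, dosed for 24 h. Gain or loss of signal was fitted against DMSO controls.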

[3] = biological target: Signal transducer and activator of transcription 3 (Homo sapiens) (UniProt P40763); test: ATG_STAT3_CIS: Attagene CIS-FACTORIAL HepG2 Assay for human Signal Transducer and Activator of Transcription 3 (STAT3) (AID 2282963); conditions: HepG2, Attagene cis-factorial STAT3 reporter transcription; actives raise or lower the signal
Chain of Signal transducer and activator of transcription 3 (Homo sapiens) (P40763 whole entry, looked up): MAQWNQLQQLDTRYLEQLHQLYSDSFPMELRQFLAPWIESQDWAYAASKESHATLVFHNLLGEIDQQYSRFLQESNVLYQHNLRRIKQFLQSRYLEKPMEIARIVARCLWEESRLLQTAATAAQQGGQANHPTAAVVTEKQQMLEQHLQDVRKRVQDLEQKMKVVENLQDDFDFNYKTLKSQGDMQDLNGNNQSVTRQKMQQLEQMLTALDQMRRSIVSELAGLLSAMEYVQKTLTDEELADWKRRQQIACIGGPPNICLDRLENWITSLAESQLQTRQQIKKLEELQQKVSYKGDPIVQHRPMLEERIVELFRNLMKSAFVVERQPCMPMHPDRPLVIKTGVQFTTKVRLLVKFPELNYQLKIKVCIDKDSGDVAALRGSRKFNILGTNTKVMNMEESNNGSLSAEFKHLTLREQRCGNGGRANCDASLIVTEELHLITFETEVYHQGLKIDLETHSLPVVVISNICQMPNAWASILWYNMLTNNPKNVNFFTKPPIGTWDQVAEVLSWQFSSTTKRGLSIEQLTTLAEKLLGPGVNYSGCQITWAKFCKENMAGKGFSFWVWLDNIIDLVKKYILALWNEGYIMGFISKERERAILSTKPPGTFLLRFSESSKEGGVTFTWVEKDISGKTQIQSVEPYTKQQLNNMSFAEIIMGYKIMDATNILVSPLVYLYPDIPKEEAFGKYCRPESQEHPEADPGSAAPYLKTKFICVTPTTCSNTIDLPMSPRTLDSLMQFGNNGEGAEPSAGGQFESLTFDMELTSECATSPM
In short: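 Uses human liver HepG2 transiently carrying cis-regulated reporter transcription units. Following 24 h dosing, reporter mRNA induction was detected by RT-PCR and capillary electrophoresis, analysed bidirectionally versus DMSO.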

[4] = ATG_TCF_b_cat_CIS: Attagene CIS-FACTORIAL HepG2 Assay for human T-Cell-Factor with beta-catenin (TCF/b-cat) (AID 2282965); conditions: HepG2 TCF/beta-catenin cis-reporter transcription, actives raise or lower the signal
In short: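 Using capillary electrophoresis as the read-out, labelled reporter cDNA fragments from transiently transfected HepG2 were sized and quantified. Exposure lasted 24 hours; activity in either direction was referenced to DMSO.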

[5] = ATG_TAL_CIS: Attagene CIS-FACTORIAL HepG2 Assay for human TAL Basal Promoter (AID 2282966); conditions: HepG2 Attagene cis-factorial TAL promoter reporter; actives raise or lower the signal;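 also: background control endpoint measuring basal TAL promoter reporter mRNA not a specific factor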
In short: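 After 24 hours of chemical exposure, transfected HepG2 cells yielded RNA that was converted to 6-FAM-labelled, HpaI-digested reporter fragments for capillary electrophoresis. Values derive from bidirectional fitting against DMSO controls.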

[6] = ATG_TGFb_CIS: Attagene CIS-FACTORIAL HepG2 Assay for human Transforming Growth Factor (TGF) (AID 2282967); conditions: HepG2 Attagene CIS TGFb reporter, mRNA transcription; actives raise or lower the signal
In short: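 Transient MRTU transfection of HepG2 (FuGene 6). Dose 24 h. TriZol RNA, oligo(dT) RT, PCR, 6-FAM primer extension, HpaI cut, CE. Bidirectional fit, DMSO = baseline.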

[7] = biological target: Nuclear receptor subfamily 1 group I member 3 (Homo sapiens) (UniProt Q14994); test: ATG_CAR_TRANS: Attagene TRANS-FACTORIAL HepG2 Assay for human Constitutive Androstane Receptor (CAR) (AID 2282969; active = hit-call score of the fitted dose curve at least 0.9, where 1 is the maximum;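 also: activators raise reporter mRNA above DMSO so AC50 marks induction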); conditions: HepG2 Attagene TRANS-FACTORIAL CAR reporter
Chain of Nuclear receptor subfamily 1 group I member 3 (Homo sapiens) (Q14994 whole entry, looked up, the tested form may be a part): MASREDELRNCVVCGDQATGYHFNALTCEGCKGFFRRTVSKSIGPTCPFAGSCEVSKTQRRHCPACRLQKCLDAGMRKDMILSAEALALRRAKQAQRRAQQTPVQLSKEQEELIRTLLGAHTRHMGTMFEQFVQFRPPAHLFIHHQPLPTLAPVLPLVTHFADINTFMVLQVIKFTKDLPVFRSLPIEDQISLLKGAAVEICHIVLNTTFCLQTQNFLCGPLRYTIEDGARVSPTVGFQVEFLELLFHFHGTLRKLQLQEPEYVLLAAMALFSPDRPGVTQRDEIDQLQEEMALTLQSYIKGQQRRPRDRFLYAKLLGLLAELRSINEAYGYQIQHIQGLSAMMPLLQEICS
In short: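 Steps: transient transfection of HepG2 with multiple GAL4-UAS reporter units; 24 h compound incubation; RNA isolation, RT-PCR, 6-FAM primer extension, HpaI digest; capillary electrophoresis. Gain-of-signal relative to DMSO negative control.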

[8] = ATG_TA_CIS: Attagene CIS-FACTORIAL HepG2 Assay for human TA Basal Promoter (AID 2282964); conditions: HepG2 Attagene CIS-factorial TA basal promoter reporter; actives raise or lower the signal
In short: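 Read-out: fluorescent reporter-transcript fragments resolved by capillary electrophoresis after RT-PCR and HpaI digestion. Source: HepG2 cells carrying transiently transfected multi-reporter cis constructs, treated 24 h. Endpoint fitted bidirectionally relative to DMSO.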

[9] = ATG_VDRE_CIS: Attagene CIS-FACTORIAL HepG2 Assay for human Vitamin D Receptor Element (VDRE) (AID 2282968); conditions: HepG2 VDRE cis-reporter transcription, actives raise or lower the signal
In short: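 Transfected HepG2 reporter cells, chemical treatment 24 h. RNA isolated, cDNA amplified with reporter-specific primers, products analysed by capillary electrophoresis. Endpoint fitted in both directions versus DMSO.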

[10] = biological target: Estrogen receptor (Homo sapiens) (UniProt P03372); test: ATG_ERa_TRANS: Attagene TRANS-FACTORIAL HepG2 Assay for human Estrogen Receptor alpha (ERa) (AID 2282970; active = hit-call score of the fitted dose curve at least 0.9, where 1 is the maximum); conditions: HepG2 Attagene TRANS ERa GAL4 reporter, mRNA
Chain of Estrogen receptor (Homo sapiens) (P03372 whole entry, looked up, the tested form may be a part): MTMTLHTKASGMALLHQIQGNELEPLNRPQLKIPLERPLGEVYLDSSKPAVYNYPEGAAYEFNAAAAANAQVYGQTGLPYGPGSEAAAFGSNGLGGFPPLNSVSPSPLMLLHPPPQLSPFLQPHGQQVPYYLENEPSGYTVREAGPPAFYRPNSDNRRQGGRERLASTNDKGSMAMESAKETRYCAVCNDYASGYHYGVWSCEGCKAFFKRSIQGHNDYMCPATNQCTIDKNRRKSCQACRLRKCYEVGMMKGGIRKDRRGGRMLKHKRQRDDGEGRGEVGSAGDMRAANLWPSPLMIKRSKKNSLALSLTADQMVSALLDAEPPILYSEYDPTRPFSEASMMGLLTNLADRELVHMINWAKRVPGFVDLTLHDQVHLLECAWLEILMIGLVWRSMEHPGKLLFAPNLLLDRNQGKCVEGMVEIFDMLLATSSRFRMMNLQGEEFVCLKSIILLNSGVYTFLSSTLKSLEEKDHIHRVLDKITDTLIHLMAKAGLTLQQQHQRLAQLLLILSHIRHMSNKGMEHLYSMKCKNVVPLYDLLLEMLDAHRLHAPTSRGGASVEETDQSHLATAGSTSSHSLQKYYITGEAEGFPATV
In short: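 Liver-derived HepG2 cells expressing chimeric nuclear receptor-Gal4 proteins from transient transfection were exposed for 24 hours. Gain of reporter mRNA signal versus DMSO, read by capillary electrophoresis of FAM-labelled PCR products, was recorded.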

Measured: AC50

CC(c1ccc(O)cc1)c1ccc(O)cc1
not listed: [8] | [9] | [10]
inactive: all other assays above

C#C[C@]1(O)CC[C@H]2[C@@H]3CCC4=CC(=O)CC[C@]4(C)[C@H]3CC[C@@]21C
inactive: [1] | [2] | [3] | [4] | [5] | [6]

CCOC(=O)Cc1ccccc1
not listed: [5] | [10]
inactive: all other assays above

Cc1cc(Cl)ccc1N
not listed: [5] | [9] | [10]
inactive: all other assays above

CCCCS(=O)(=O)Cl
not listed: [8] | [10]
inactive: all other assays above

COCC(=O)N(c1c(C)cccc1C)[C@H](C)C(=O)OC
not listed: [8] | [10]
inactive: all other assays above

C=CCOC(F)(C(F)(F)F)C(F)(F)F
not listed: [7] | [8] | [10]
inactive: all other assays above

CC(C)(C)c1cc([N+](=O)[O-])cc(C(C)(C)C)c1O
active: [6] 26.3 µM | [9] 3.16 µM
not listed: [8]
inactive: all other assays above

Clc1cccc(Cl)c1
not listed: [7] | [8] | [10]
inactive: all other assays above

OC(Cc1ccccc1Cl)(Cn1[nH]cnc1=S)C1(Cl)CC1 (stereo not drawn)
active: [9] 18 µM | [10] 5.83 µM
not listed: [5]
inactive: all other assays above

CC(C)(c1ccccc1)c1cc(-n2nc3ccccc3n2)c(O)c(C(C)(C)c2ccccc2)c1
not listed: [8]
inactive: all other assays above

N#CCC#N
not listed: [7] | [8] | [10]
inactive: all other assays above

Oc1cccc(-c2ccccc2)c1
active: [1] 168 µM | [2] 64.2 µM | [9] 66.3 µM | [10] 6.57 µM
not listed: [5]
inactive: all other assays above

O=S1(=O)OC(c2cc(Br)c(O)c(Br)c2)(c2cc(Br)c(O)c(Br)c2)c2ccccc21
active: [4] 121 µM
not listed: [5] | [7]
inactive: all other assays above

O=NN1CCCCCC1
not listed: [5] | [7]
inactive: all other assays above

CC1(C)COP(Oc2ccccc2)OC1
not listed: [5] | [10]
inactive: all other assays above

Cc1c([N+](=O)[O-])c(C)c([N+](=O)[O-])c(C(C)(C)C)c1[N+](=O)[O-]
active: [9] 1.84 µM | [10] 7.73 µM
not listed: [5]
inactive: all other assays above

CC(C)CP(=S)(S)CC(C)C
not listed: [5] | [9]
inactive: all other assays above

C1CN2CCN1CC2
not listed: [5] | [10]
inactive: all other assays above

CCCCCCCCCCCCBr
not listed: [7] | [8]
inactive: all other assays above

c1cc[c]([Sb]([c]2ccccc2)[c]2ccccc2)cc1
active: [6] 41.1 µM
not listed: [5] | [10]
inactive: all other assays above

CN(C1CCCCC1)C1CCCCC1
not listed: [5]
inactive: all other assays above

CCN(CCO)CCO
inactive: [1] | [2] | [3] | [8] | [4] | [9]

CCOC(=O)CC(=O)CCl
inactive: [3] | [8] | [4]
active: [1] 23.9 µM | [2] 26.2 µM | [9] 27 µM

CCN(N=O)C(N)=O
not listed: [5] | [7]
inactive: all other assays above

CCCCN(CCCC)C(=S)[S-].CCCCN(CCCC)C(=S)[S-].[Ni+2]
not listed: [7] | [8]
inactive: all other assays above

O=C(NC(=O)c1c(F)cccc1F)Nc1ccc(Cl)cc1
not listed: [5]
inactive: all other assays above

CCOP(=S)(OCC)O/N=C(\C#N)c1ccccc1
inactive: [1] | [2] | [3] | [8] | [4] | [9]

Cc1ccc2nc3sc(=O)sc3nc2c1
active: [8] 43.9 µM | [9] 14.3 µM
not listed: [5]
inactive: all other assays above

O=C/C(Cl)=C(/Cl)C(=O)O
active: [2] 159 µM | [4] 31.9 µM | [6] 43.7 µM | [9] 74.3 µM | [10] 156 µM
inactive: [1] | [3] | [5]

N#Cc1ccncc1
not listed: [5] | [7]
inactive: all other assays above

Cc1cc(C(C)(C)c2ccc(O)c(C)c2)ccc1O
inactive: [1] | [5] | [6]
active: [2] 30.3 µM | [3] 93.9 µM | [4] 41.3 µM | [9] 13.7 µM

CCOP(=S)(OCC)SCSc1cc(Cl)ccc1Cl
not listed: [8]
inactive: all other assays above

CC(=O)C(F)(F)C(F)(F)F
not listed: [7] | [8]
inactive: all other assays above

Nc1nc(N)nc(Cl)n1
not listed: [5] | [6] | [9]
inactive: all other assays above

Cc1cccc(N=Nc2ccc(N(C)C)cc2)c1
active: [9] 19.8 µM
not listed: [8]
inactive: all other assays above

O=C(NC(=O)c1c(F)cccc1F)Nc1cc(Cl)c(OC(F)(F)C(F)C(F)(F)F)cc1Cl (stereo not drawn)
not listed: [5] | [7] | [8]
inactive: all other assays above

Oc1c(Cl)cc(Cl)cc1Cl
not listed: [8] | [9] | [10]
inactive: all other assays above

CC(O)(CS(=O)(=O)c1ccc(F)cc1)C(=O)Nc1ccc(C#N)c(C(F)(F)F)c1 (stereo not drawn)
active: [9] 32.3 µM
not listed: [3] | [7] | [10]
inactive: all other assays above

O=c1[nH]c(=O)n(Cl)c(=O)n1Cl
inactive: [1] | [2] | [8] | [4] | [6]

Oc1c(Br)cc(Br)cc1Br
inactive: [2] | [4] | [5] | [7]
active: [1] 25.9 µM | [8] 65.7 µM | [6] 156 µM | [10] 5.59 µM

COc1ccc([N+](=O)[O-])cc1O
not listed: [3] | [7]
inactive: all other assays above

CC(C=O)Cc1ccc2c(c1)OCO2 (stereo not drawn)
active: [9] 12.8 µM
not listed: [3] | [7] | [10]
inactive: all other assays above

COc1nn(C(=O)NS(=O)(=O)c2ccccc2OC(F)(F)F)c(=O)n1C
inactive: [1] | [2] | [4] | [5] | [6] | [9]

CCOc1cc(C=O)ccc1O
not listed: [3] | [8] | [10]
inactive: all other assays above

CCOC(=O)c1ccccc1S(=O)(=O)NC(=O)Nc1nc(Cl)cc(OC)n1
not listed: [3] | [7] | [10]
inactive: all other assays above

O=C(Nc1ccc(Br)cc1)c1cc(Br)cc(Br)c1O
inactive: [1] | [2] | [4] | [5] | [10]
active: [6] 4.16 µM | [9] 6.47 µM

O=C(N[C@H]1CN2CCC1CC2)c1ccc2c(c1)OCCO2
not listed: [5] | [8] | [10]
inactive: all other assays above

CCC(C)(C#N)N=NC(C)(C#N)CC (stereo not drawn)
not listed: [8] | [9]
inactive: all other assays above

c1csc(-c2ccc(-c3cccs3)s2)c1
active: [8] 4.42 µM | [9] 3.41 µM | [7] 6.62 µM | [10] 4.23 µM
inactive: [1] | [2] | [4] | [5]

CS(=O)(=O)c1ccc(C(=O)C2C(=O)CCCC2=O)c(Cl)c1COCC(F)(F)F
not listed: [3] | [6] | [8]
inactive: all other assays above

CCOCn1c(-c2ccc(Cl)cc2)c(C#N)c(Br)c1C(F)(F)F
inactive: [8] | [5] | [7] | [10]
active: [1] 30.6 µM | [2] 49 µM | [4] 7.11 µM | [6] 25.6 µM | [9] 1.79 µM
